The record followed here is the supplement of paper PMC6378613.

Compound in this experiment: Cc1ccc(-c2ccc3c(ccc4sc5c(c43)NC[C@@H](C)NC5=O)n2)cn1
The experiment is described as follows: kinase activity remaining relative to vehicle control; higher = less inhibition. The method, then:
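In vitro radiometric kinase profiling of the MK2 inhibitor PF-3644022 at 0.1, 1 and 10 µM against a panel of kinases (MRC International Centre for Kinase Profiling, Dundee). Read-out is % kinase activity remaining relative to the vehicle control, mean of n=2.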

Sequence of UniProt Q15831 (Q15831 whole entry, looked up): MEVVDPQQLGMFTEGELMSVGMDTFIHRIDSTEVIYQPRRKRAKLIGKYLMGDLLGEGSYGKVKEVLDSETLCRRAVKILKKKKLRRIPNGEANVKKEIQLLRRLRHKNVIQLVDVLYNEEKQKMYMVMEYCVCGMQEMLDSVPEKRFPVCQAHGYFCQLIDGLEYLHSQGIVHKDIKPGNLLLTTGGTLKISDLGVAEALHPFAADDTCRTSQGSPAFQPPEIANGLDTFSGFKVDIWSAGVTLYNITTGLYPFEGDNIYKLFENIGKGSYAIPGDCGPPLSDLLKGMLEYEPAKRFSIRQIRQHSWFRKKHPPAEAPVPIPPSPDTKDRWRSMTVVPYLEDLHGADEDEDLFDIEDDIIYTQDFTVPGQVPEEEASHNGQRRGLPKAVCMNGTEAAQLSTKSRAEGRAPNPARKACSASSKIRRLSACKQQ
Sequence of UniProt Q9NQU5 (Q9NQU5 whole entry, looked up): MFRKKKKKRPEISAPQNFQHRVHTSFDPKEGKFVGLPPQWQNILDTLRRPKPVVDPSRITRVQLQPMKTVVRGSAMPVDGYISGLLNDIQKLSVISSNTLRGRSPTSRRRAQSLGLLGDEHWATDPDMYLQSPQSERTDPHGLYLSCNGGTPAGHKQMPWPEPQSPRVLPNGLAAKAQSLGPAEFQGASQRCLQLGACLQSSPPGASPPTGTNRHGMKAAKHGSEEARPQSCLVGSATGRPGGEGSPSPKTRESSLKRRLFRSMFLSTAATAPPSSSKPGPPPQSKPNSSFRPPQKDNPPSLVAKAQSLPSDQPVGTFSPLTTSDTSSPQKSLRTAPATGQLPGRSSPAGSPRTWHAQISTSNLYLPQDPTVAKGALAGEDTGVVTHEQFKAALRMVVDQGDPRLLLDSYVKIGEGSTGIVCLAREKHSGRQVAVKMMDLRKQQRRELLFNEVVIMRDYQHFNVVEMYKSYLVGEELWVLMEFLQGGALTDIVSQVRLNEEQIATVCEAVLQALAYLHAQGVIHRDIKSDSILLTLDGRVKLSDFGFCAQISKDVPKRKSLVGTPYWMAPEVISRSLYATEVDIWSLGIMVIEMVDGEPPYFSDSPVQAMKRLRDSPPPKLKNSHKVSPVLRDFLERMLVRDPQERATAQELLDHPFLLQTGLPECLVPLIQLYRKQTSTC
Sequence of UniProt Q9P1W9 (Q9P1W9 whole entry, looked up): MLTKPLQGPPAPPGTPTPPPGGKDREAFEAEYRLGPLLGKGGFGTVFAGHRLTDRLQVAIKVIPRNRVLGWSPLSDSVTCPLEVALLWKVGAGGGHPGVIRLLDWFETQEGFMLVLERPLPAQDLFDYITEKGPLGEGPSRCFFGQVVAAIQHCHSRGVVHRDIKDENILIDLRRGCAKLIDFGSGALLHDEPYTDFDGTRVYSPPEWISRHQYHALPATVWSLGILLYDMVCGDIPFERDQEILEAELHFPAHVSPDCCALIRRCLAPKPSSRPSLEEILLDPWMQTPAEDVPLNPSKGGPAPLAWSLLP
Sequence of UniProt P04629 (P04629 whole entry, looked up): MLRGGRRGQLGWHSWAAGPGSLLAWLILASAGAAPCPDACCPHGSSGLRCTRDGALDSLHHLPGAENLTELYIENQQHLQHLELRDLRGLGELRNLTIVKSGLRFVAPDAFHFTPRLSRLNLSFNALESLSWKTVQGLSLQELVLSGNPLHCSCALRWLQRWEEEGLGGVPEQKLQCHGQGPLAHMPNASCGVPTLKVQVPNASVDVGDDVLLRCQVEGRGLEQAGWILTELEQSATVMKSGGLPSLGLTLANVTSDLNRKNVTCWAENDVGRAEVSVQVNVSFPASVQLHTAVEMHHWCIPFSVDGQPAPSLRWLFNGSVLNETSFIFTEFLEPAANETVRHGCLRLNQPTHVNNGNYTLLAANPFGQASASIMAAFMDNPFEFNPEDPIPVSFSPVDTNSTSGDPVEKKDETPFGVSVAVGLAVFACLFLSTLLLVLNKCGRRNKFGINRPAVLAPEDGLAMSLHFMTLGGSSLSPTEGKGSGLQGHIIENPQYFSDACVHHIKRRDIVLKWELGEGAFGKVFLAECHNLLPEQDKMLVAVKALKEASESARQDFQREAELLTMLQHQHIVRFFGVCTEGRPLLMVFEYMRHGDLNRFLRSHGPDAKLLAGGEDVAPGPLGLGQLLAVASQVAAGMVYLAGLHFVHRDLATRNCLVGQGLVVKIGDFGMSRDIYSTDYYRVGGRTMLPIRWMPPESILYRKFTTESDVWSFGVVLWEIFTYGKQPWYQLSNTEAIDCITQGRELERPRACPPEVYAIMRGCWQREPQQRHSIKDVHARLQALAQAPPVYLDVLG
Sequence of UniProt Q9H4A3 (Q9H4A3 whole entry, looked up): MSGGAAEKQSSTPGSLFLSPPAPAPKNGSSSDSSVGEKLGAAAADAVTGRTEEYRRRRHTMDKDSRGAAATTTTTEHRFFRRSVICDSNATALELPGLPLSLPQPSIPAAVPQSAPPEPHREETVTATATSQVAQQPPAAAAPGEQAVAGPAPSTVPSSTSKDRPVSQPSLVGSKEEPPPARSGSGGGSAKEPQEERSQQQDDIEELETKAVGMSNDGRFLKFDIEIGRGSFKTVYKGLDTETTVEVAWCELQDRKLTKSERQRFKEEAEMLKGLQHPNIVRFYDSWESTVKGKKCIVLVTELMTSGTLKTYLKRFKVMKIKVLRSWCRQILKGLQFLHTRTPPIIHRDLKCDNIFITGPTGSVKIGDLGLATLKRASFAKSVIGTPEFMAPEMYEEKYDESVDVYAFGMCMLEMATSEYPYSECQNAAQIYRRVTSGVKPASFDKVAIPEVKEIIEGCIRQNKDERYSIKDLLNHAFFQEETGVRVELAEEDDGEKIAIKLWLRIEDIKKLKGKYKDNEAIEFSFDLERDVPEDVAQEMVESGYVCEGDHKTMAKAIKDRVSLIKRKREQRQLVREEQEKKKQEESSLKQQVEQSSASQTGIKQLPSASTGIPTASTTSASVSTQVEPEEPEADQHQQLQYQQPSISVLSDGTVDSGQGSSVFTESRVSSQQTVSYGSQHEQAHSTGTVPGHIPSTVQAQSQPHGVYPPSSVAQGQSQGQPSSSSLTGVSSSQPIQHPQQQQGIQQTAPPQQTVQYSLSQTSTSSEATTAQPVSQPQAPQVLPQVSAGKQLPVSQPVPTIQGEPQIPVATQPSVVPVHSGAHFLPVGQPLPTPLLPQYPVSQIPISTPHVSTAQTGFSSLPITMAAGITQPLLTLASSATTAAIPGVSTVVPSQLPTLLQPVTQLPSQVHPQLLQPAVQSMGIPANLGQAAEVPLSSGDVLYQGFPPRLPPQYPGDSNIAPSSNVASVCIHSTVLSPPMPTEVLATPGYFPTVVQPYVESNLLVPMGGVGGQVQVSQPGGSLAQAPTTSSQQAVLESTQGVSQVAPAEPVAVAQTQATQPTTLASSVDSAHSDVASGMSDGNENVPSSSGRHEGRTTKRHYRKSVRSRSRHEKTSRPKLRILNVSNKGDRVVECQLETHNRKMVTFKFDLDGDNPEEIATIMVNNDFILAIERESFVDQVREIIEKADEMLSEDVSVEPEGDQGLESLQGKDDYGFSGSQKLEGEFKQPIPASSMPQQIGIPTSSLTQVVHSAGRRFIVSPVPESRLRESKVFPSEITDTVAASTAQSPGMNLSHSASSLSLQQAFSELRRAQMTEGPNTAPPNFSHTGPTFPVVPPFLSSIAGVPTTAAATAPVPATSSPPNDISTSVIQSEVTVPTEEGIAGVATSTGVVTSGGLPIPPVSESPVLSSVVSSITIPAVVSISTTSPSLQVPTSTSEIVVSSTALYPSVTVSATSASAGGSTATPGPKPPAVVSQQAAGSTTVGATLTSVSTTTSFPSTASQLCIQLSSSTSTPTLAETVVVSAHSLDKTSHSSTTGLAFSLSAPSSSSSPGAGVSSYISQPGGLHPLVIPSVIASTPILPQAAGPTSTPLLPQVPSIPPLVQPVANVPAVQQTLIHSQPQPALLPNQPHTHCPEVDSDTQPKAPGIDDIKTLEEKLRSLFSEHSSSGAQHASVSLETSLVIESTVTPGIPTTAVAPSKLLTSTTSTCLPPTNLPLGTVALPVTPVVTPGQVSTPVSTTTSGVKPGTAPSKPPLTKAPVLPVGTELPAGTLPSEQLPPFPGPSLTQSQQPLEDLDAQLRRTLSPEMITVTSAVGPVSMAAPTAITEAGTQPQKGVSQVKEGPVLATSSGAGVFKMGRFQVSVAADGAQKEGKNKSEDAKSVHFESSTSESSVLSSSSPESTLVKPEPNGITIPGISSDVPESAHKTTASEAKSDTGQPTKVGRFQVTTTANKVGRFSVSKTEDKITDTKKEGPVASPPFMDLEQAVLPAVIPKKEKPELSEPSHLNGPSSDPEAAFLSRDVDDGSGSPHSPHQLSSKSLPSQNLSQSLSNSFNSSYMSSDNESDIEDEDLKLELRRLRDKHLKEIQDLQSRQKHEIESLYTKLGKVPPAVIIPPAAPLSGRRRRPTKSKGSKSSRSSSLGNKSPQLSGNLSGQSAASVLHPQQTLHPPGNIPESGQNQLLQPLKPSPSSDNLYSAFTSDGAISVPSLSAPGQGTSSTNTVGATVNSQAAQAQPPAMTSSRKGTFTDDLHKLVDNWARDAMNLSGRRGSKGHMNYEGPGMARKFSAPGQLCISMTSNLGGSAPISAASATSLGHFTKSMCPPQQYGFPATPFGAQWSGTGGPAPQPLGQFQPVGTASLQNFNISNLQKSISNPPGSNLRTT

For the target DYRK2 (UniProt Q92630), the kinase activity remaining was 101% (inhibitor concentration 0.1 µM), 105% (inhibitor concentration 1 µM) and 52% (inhibitor concentration 10 µM).
Turning to OSR1 (UniProt Q8TAX0), the kinase activity remaining (inhibitor concentration 0.1 µM) turned out to be 113%, the kinase activity remaining (inhibitor concentration 1 µM) turned out to be 112% and the kinase activity remaining (inhibitor concentration 10 µM) turned out to be 118%.
Taken in the same sequence, the figures for PIM2 (UniProt Q9P1W9) were 103%, 103% and 66%.
The corresponding values for CK1 gamma 2 are 123%, 112% and 102%.
The corresponding values for WNK1 (UniProt Q9H4A3) are 113%, 108% and 119%.
Turning to TrkA (UniProt P04629), the kinase activity remaining runs as follows: (inhibitor concentration 0.1 µM) 121%; (inhibitor concentration 1 µM) 100%; (inhibitor concentration 10 µM) 83%.
Consider PAK6 (UniProt Q9NQU5), for which the kinase activity remaining was 117% (inhibitor concentration 0.1 µM), 106% (inhibitor concentration 1 µM) and 116% (inhibitor concentration 10 µM).
As for DDR2 (UniProt Q16832), the kinase activity remaining is 105% (inhibitor concentration 0.1 µM), 101% (inhibitor concentration 1 µM) and 91% (inhibitor concentration 10 µM).
Turning to LKB1 (UniProt Q15831), the kinase activity remaining (inhibitor concentration 0.1 µM) was determined as 118%, the kinase activity remaining (inhibitor concentration 1 µM) stood at 103% and the kinase activity remaining (inhibitor concentration 10 µM) turned out to be 97%.
On to MKK1, for which the kinase activity remaining is, setting by setting: (inhibitor concentration 0.1 µM) 101%; (inhibitor concentration 1 µM) 97%; (inhibitor concentration 10 µM) 69%.
Take DAPK1 (UniProt P53355): the kinase activity remaining (inhibitor concentration 0.1 µM) stood at 103%, the kinase activity remaining (inhibitor concentration 1 µM) worked out at 62% and the kinase activity remaining (inhibitor concentration 10 µM) turned out to be 15%.
For the target DYRK1A (UniProt Q13627), the kinase activity remaining reads like this: (inhibitor concentration 0.1 µM) 80%; (inhibitor concentration 1 µM) 31%; (inhibitor concentration 10 µM) 8%.
For EPH-B3, the kinase activity remaining is, setting by setting: (inhibitor concentration 0.1 µM) 98%; (inhibitor concentration 1 µM) 88%; (inhibitor concentration 10 µM) 85%.
